# Compounds without any hit were thinned out: in the full panel of roughly 79,000, 15% have a hit. Values without a mark were called inactive. The source made the active and inactive calls. Rule as the data show it: active = growth inhibition above about 70%; inactive = the rest.
# What was measured:
# [1] = NCI Yeast Anticancer Drug Screen. Data for the rad50 strain (AID 155);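 also: 0% = growth of vehicle-only cultures of the same strain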; conditions: S. cerevisiae rad50 strain growth inhibition, active compounds read high
# Method in brief: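 Yeast carrying a defined DNA repair defect were exposed to test compounds, and growth was compared with vehicle-treated controls to give percent inhibition.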
# [2] = NCI Yeast Anticancer Drug Screen. Data for the mec2-1 strain (AID 157); conditions: S. cerevisiae mec2-1 strain, active compounds read high
# Method in brief: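 Vehicle-treated cultures served as reference for growth inhibition of compound-exposed mec2-1 yeast.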
# [3] = NCI Yeast Anticancer Drug Screen. Data for the sgs1 mgt1 strain (AID 161);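 also: 0% = growth of cultures given vehicle only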; conditions: S. cerevisiae sgs1 mgt1 strain, active compounds read high
# Method in brief: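 Read-out: growth inhibition vs vehicle controls. Cells: mutant yeast strain deficient in DNA damage repair.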
# [4] = NCI Yeast Anticancer Drug Screen. Data for the cln2 rad14 strain (AID 165);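 also: 0% = growth equal to vehicle treated cultures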; conditions: S. cerevisiae cln2 rad14 strain, active compounds read high
# Method in brief: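 Each compound was tested on cln2 rad14 yeast. Inhibition of growth was calculated against vehicle-exposed controls.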
# [5] = NCI Yeast Anticancer Drug Screen. Data for the bub3 strain (AID 167); conditions: S. cerevisiae bub3 mutant strain, active compounds read high
# Method in brief: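 Compounds were applied to a genetically altered yeast strain carrying a cell-cycle control defect. Growth inhibition was scored against vehicle-treated controls.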
# [6] = NCI Yeast Anticancer Drug Screen. Data for the mlh1 rad18 strain (AID 175); conditions: S. cerevisiae mlh1 rad18 strain growth inhibition, active compounds read high
# Method in brief: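 Vehicle-treated cultures served as the reference for growth inhibition in a yeast strain carrying DNA damage repair alterations exposed to each compound.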
# [7] = at 5.0 µM (retest, dose inferred, filed as 0.5)
# [8] = at 50.0 µM (retest, dose inferred, filed as 5.0)
Compound,"growth inhibition [1, 7]","growth inhibition [1, 8]",growth inhibition ([1]; at 50.0 µM),"growth inhibition [2, 7]","growth inhibition [2, 8]",growth inhibition ([2]; at 50.0 µM),"growth inhibition [3, 7]","growth inhibition [3, 8]",growth inhibition ([3]; at 50.0 µM),"growth inhibition [4, 7]","growth inhibition [4, 8]",growth inhibition ([4]; at 50.0 µM),"growth inhibition [5, 7]","growth inhibition [5, 8]",growth inhibition ([5]; at 50.0 µM),"growth inhibition [6, 7]","growth inhibition [6, 8]",growth inhibition ([6]; at 50.0 µM)
Nc1ccccc1/C=C/c1c[nH]c2ccccc12,11%,97% (active),91.6% (active),4%,98% (active),97.5% (active),5%,98% (active),53.2%,-8%,98% (active),95.6% (active),28%,97% (active),97.7% (active),9%,98% (active),97.3% (active)
CCCCCCCCCCCCCCCCC#N,-6%,-8%,50.4%,-2%,-4%,-7.4%,0%,-4%,52.1%,2%,0%,16.2%,-3%,-9%,52.2%,-5%,-5%,24.1%
O=C([O-])C[n+]1c(/C=C/c2ccccc2)ccc2ccccc21,-2%,69%,37.1%,-3%,87% (active),5.35%,-6%,92% (active),28.9%,-3%,85% (active),13.9%,2%,84% (active),6.8%,0%,94% (active),32.3%
CC(C)CCN(CCC(C)C)C(=S)Nc1ccccc1,-13%,87% (active),92.7% (active),6%,93% (active),89.2% (active),-20%,89% (active),86.8% (active),-22%,89% (active),90.8% (active),-7%,94% (active),92% (active),-7%,94% (active),92.5% (active)

# Source: PubChem BioAssay (NCI)
